Among all 69,000 compounds or so, about 950 (1.4%) showed an effect of 50% or more. The sample holds strong results, similar compounds and a random draw of the others, so the mix is not that of the screen.
test system: Mycobacterium tuberculosis; assay: Cornell M. t heat shock assay; format: functional, organism-based; design: dose or concentration left out as unconfirmed; note: in the data most compounds retested in dose-response had high values

SMILES	Percent Effect
CC(C)c1cc(CN2CCNCC2)no1	100.9%
Cc1cs/c(=N/C(=O)c2csc(NCC(C)C)n2)[nH]1	102.2%
CC(C)C(=O)N1CCN(C(=O)c2cc(C(C)C)on2)[C@H]2CS(=O)(=O)C[C@H]21	-10.22%
COc1cccc(C2CCN(c3ccc4cc[nH]c4n3)C2)c1OC (stereo unspecified)	36.99%
Cc1ccc(C(=O)N2CCC3(CC2)COC(COc2cccnc2)C3)o1.O=C(O)C(F)(F)F (stereo unspecified)	-31.88%
Cc1ccc(CN2CCc3onc(C(=O)Nc4cccnc4)c3C2)o1.O=C(O)C(F)(F)F.O=C(O)C(F)(F)F	26.18%
Cc1nn(C)cc1CN1CCc2c(nc(-c3ccccn3)[nH]c2=O)C1	2.88%
c1cnc(N2CCCC(c3cncc(-n4ccnc4)n3)C2)nc1 (stereo unspecified)	-40.48%
Fc1ccccc1CC1CCN(Cc2cscn2)CC1	-8.017%
Cc1ncc(CN(Cc2ccccn2)Cc2ccccc2Cl)n1C.O=C(O)CC(O)(CC(=O)O)C(=O)O	34.76%
Cc1nccn1CCCn1cncc1-c1ccc2c(c1)CCC(C)N2C.Cl (stereo unspecified)	8.681%
COCCN1CCCC2(CCC(=O)N2Cc2cccnc2)C1.O=C(O)C(F)(F)F (stereo unspecified)	-18.4%
CCN1C[C@@H]2[C@@H](OC)CCN(S(=O)(=O)c3ccccc3)[C@@H]2C1.O=C(O)C(F)(F)F	-5.885%
O=C(O)C(F)(F)F.O=C(O)C(F)(F)F.c1cc(CN2C[C@@H]3OCCN(CC4CCCO4)[C@@H]3C2)cs1 (stereo partly specified)	-21.3%
COc1ccc(Cl)cc1CNCCCn1ccnc1	13.48%
Cc1ccc(C)c(-n2cc(CN3CCOCC3)c(-c3ccccc3)n2)c1	9.683%
Cn1ncc(Cl)c1C(=O)N1CCC(c2nnsc2S(C)(=O)=O)CC1	-21.53%
COc1ccc2nc(C)c(C(=O)NCCN3CCS(=O)(=O)CC3)cc2c1	0.03382%
COc1cccc(CN2CCCC2c2ccc[nH]2)c1 (stereo unspecified)	-7.682%
O=C(N1CCCC1)N1Cc2nccn2CC(CN2CCCC2)C1.O=C(O)C(F)(F)F (stereo unspecified)	-12.61%
CN(C)[C@@H]1CN(Cc2cnn(C)c2)[C@@H]2COC[C@H]12.O=C(O)C(F)(F)F.O=C(O)C(F)(F)F.O=C(O)C(F)(F)F	-14.51%
Clc1cccc(CNC2CCN(CCc3ccncc3)CC2)c1	-16.56%
CC(=O)N1CCC(c2nccnc2Nc2cnccn2)CC1	19.92%
CC(NCCN1CCC(N(C)C)CC1)c1ccc(F)cc1N(C)C (stereo unspecified)	-14.59%
O=C(O)C(F)(F)F.O=C(O)C(F)(F)F.c1cncc(OC[C@]23COC[C@H]2CN(Cc2ccsc2)C3)c1	-29.89%
O=C(C1CC=CC1)N1CCC2(CCN(Cc3ccccn3)C2=O)C1.O=C(O)C(F)(F)F (stereo unspecified)	-18.77%

SMILES	Percent Effect
Cc1cc(NC(=O)C(C)C)n(-c2nc(C)c(C)c(=O)[nH]2)n1	104.4%
Cc1cnn(CC(C)NCc2csc(-c3ncccn3)n2)c1 (stereo unspecified)	10.59%
CCCN(C(=O)c1cnc(C)cn1)c1nc2c(s1)CCc1c-2cnn1C	-19.73%
Cc1ccc(CNC(=O)NCc2nccn2C)c(OC(C)(C)C)c1	2.123%
Cc1noc(NC(=O)c2ccc(Br)cc2)n1	103.7%
Fc1ccc(CN2CCCC3(CCN(Cc4ncc[nH]4)C3)C2)cc1F (stereo unspecified)	0.7553%
CN(CC(=O)NC(Cc1ccsc1)c1cccnc1)Cc1ccccn1.Cl (stereo unspecified)	-24.9%
Cc1ccc2nc(C3CCN(CC4CC4)CC3)nn2c1.O=C(O)C(F)(F)F	-35.41%
Cc1cnccc1CNCc1ccc(OC23CCCN(CC2)C3)cc1 (stereo unspecified)	-9.053%
Cc1cc(N2CCC(CO)(CC3CCCCO3)CC2)nc2ccccc12 (stereo unspecified)	3.069%
CCN1Cc2cc(F)ccc2N(C(C)=O)CCC1=O	51.48%
CNC(=O)CN1CCOCC2(CCCN(Cc3ccsc3)C2)C1.O=C(O)C(F)(F)F.O=C(O)C(F)(F)F (stereo unspecified)	-10.69%
COc1ccccc1Oc1ncccc1CNC(=O)[C@@H](C)NC(C)=O	11.05%
CC(C)OCCCN(CC(=O)N1CCNCC1)C(=O)c1cccc(Cl)c1.O=C(O)C(F)(F)F	-0.6086%
COCCCNC(=O)c1cc(-c2cnc(N(C)C)nc2)cn1CC1CC1.O=C(O)C(F)(F)F	0.3583%
CN(CC1CCCO1)c1nc(-c2cccnc2)nc2c1CCNCC2 (stereo unspecified)	-30.46%
Cc1cnn(C2CN(Cc3nc4cc(Cl)ccc4n3C)C2)c1	84.58%
CN(C)c1ncc(-c2cccc(C(N)=O)c2)c(C2CNCCO2)n1.Cl (stereo unspecified)	-21.53%
O=C(NCC(O)c1ccc(F)c(F)c1)c1ccccc1F (stereo unspecified)	-2.812%
CC1CCN(CCCNC(=O)NC(C)c2nncn2C)CC1 (stereo unspecified)	68.75%
CS(=O)(=O)NC[C@@H]1OC[C@H]2CN(Cc3ccsc3)CC[C@H]21.O=C(O)C(F)(F)F	-25.96%
COc1cccc(N2Cc3nc(=O)n(Cc4cccc(F)c4)n3C2=O)c1	19.15%
CC(=O)N1N=C(c2cccs2)OC1C(=O)Nc1ccccc1 (stereo unspecified)	6.727%
CC(=O)CN1CC2(CCNCC2)COc2ccccc2S1(=O)=O.O=C(O)C(F)(F)F	-27.15%
Cc1noc(C)c1CN1CCC2(CC1)C(c1cnn(C)c1)CC(=O)N2C.O=C(O)C(F)(F)F (stereo unspecified)	38.42%
CC(C)[C@H](N)CC(=O)Nc1nc(-c2cnc(N3CCOCC3)nc2)cs1.Cl	-24.08%

SMILES	Percent Effect
COCCN1CCC2(CC1)CN(C(=O)c1ccccc1)CCO2.O=C(O)C(F)(F)F	-8.433%
Cc1ccc(CNCc2nccn2C)c(OCC2CC2)c1	39.25%
O=C1N(Cc2ccc(F)cc2)CCCC12CCN(C1CCSCC1)C2 (stereo unspecified)	56.84%
Cc1ccc(-n2cc(CN3CCOCC3)c(-c3cccc(C)c3)n2)cc1	101.4%
c1cc(-c2nc3c(c(NCCc4c[nH]cn4)n2)CCNCC3)ccn1	-32.96%
CC(c1cccs1)N(C)Cc1cnc(-c2ccccn2)nc1 (stereo unspecified)	106.1%
CO[C@H]1C[C@@H]2CN(C(=O)c3cc4ccc(F)cc4[nH]3)C[C@@H]2C1	35.64%
O=C(CCC(=O)N1CCC(c2noc3cc(F)ccc23)CC1)NC1CC1	83.45%
C1CC(CN2C[C@H]3CC[C@@H]2CN(Cc2nnc(C4CC4)o2)C3)C1	16.6%
COCCNC(=O)[C@@H]1C[C@@H]2CCN(c3ncccn3)C[C@H]2O1.O=C(O)C(F)(F)F	-37.39%
Cl.Cl.O=C([C@@H]1CSCN1)N1CC2(CCNCC2)c2cc(Cl)ccc21	3.414%
Cl.NC(=O)c1ccc(C2CCCNC2)nc1 (stereo unspecified)	6.817%
Cc1nc(CN(C)C2CCN(Cc3nc4ccccc4n3C)C2)no1 (stereo unspecified)	69.83%
CNC(=O)CN1CCOCC12CCN(Cc1ccncc1)CC2.O=C(O)C(F)(F)F.O=C(O)C(F)(F)F	-37.23%
CCOCC1CN(C2CCCC2)Cc2cnn(CC3CCOCC3)c21.O=C(O)C(F)(F)F.O=C(O)C(F)(F)F (stereo unspecified)	-13.36%
CC(C)c1n[nH]c(C(=O)Nc2ccccn2)c1Br	-0.4918%
COc1ccc(OC)c(C2CCN(c3ccc4cc[nH]c4n3)C2)c1 (stereo unspecified)	103.8%
Cl.O=C1N(Cc2cccc(Cl)c2)CCC12CCCNC2 (stereo unspecified)	-6.247%
Cc1nc(C2(O)CCCNCC2)sc1CCOc1ccccc1Cl.Cl (stereo unspecified)	-14.1%
OCc1ccc(CN(CCCn2ccnc2)Cc2ccncc2)o1	-4.525%
O=C1CN(C(=O)c2ccc(Cl)cc2)CC(O)CN1Cc1cccs1 (stereo unspecified)	16.61%
Cc1cccn2cc(CN3CCCC(c4ccn[nH]4)C3)nc12 (stereo unspecified)	23.59%
Cc1[nH]c2ccccc2c1CCNc1ncnc2c1CCNCC2	1.152%
O=C(O)C(F)(F)F.O=C1COC2(CCN(C(=O)C3CC=CC3)CC2)CN1Cc1cccnc1	-29.72%
O[C@@H]1CN(Cc2cc(Cl)cc3cccnc23)C[C@@H]1O	-38.19%
CCOC(=O)C(CO)NC(=O)CCc1cccc(OC2CCCC2)c1 (stereo unspecified)	-10.42%

SMILES	Percent Effect
Cc1ccoc1C(=O)N1C[C@H](OCc2cccnc2)[C@H]2OCCC[C@H]21.O=C(O)C(F)(F)F	-24.06%
COc1cc(C(=O)Nc2nc(C)no2)ccc1OC(F)F	79.09%
NC(=O)N1CC[C@H](O)[C@@H]1Cc1cccnc1.O=C(O)C(F)(F)F	-3.918%
Cc1cnn(CCNCc2ccc(OCc3csc(C)n3)cc2)c1	5.493%
O=C(CCCNC(=O)NCC1CCCO1)Nc1ccc(Cl)cc1 (stereo unspecified)	40.56%
CC(C)c1cc(C(=O)N2C[C@H]3CC[C@@H]2CN(Cc2cscn2)C3)no1	37.62%
CCc1nc(C)cc(N2CCN(C(=O)[C@@H]3C[C@@H]4C=C[C@H]3C4)CC2)n1	-1.962%
O=C(O)C(F)(F)F.O=C1COC2(CCN(c3ccccn3)CC2)CN1	64.38%
CN1CCN(C(=O)Cn2nc(C(F)(F)F)c(Br)c2C2CC2)CC1	82.35%
COc1cc([C@@H]2N[C@H](c3nccs3)Cc3ccsc32)cc(OC)c1OC	-5.187%
Cc1ccc(CN2CC3(CCN(C(=O)c4cccnc4)C3)C2)o1.O=C(O)C(F)(F)F.O=C(O)C(F)(F)F	25.41%
COc1ccc(CN2CCc3c(nc(-c4ccccn4)[nH]c3=O)C2)cc1	89.16%
COc1c(CNC(c2nccn2C)C(C)C)c(C)nn1C (stereo unspecified)	2.612%
OCC(O)CN1CCc2onc(-c3ccc(C(F)(F)F)cc3)c2C1 (stereo unspecified)	97.28%
CCCC(O)CN1CCC(=O)N(CCOC)Cc2cc3c(cc21)OCO3 (stereo unspecified)	26.79%
CCN(CC)Cc1cn2c(n1)CN(C(=O)c1cc(C)on1)CC2.O=C(O)C(F)(F)F	-2.302%
C=Cc1ccc(CN2C(=O)C3(CCNCC3)Nc3ccccc32)cc1	97.35%
O=C(N[C@H]1CCCC[C@@H]1O)c1cccc(-c2nc3ccccc3[nH]2)c1	55.91%
CC(C)(C)c1n[nH]cc1CNCC1CCN(C2CC2)C1.Cl (stereo unspecified)	85.37%
c1ccc(CO[C@@H]2CN(Cc3ccoc3)[C@@H]3COC[C@@H]32)nc1	52.89%
Cc1nc(NCc2cccnc2)c2c(n1)c(C)nn2C	15.35%
O=C(NCCCNc1ccc(C(F)(F)F)cn1)c1ccccc1	26.28%
O=C(Nc1ccc(N2CCCC2)nc1)N1CCc2sccc2C1	0.2913%

Source: ChEMBL document CHEMBL3988442, “University of Dundee, Small-Polar-MMV Screening Library” (2021)
